We go through 13 compounds from PubChem BioAssay.

SMILES strings stand for the structures. Some of the results follow. Calls of active or inactive are those of the source.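 The calls were made as follows, unless noted: active = GFP response vs DMSO above about 150% (limit read from the data); inconclusive = fewer than 70 events counted for a yeast strain; inactive = the rest.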

Assay [1] is described as follows: reduced mouse 2C T cell binding to pMHC/ICAM-1 vesicles – MLPCN validation set, flow cytometry, LFA-1/ICAM-1 modulator project, pilot screen (AID 2523;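 active = response below a set limit, under 55% cells CD8-positive and vesicle-bound, and CD8 cells' 90th-percentile brightness under 279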;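 as to vesicle binding response: mean PE anti-B7-1 fluorescence of CD8+ cells relative to row control; 100% = QL9-loaded vesicles with DMSO vehicle in the same plate row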). The settings on record: 2C mouse CD8+ T cells, at 7 µM, stronger effect = lower value; double positive events: measured here: CD8+/vesicle+ event percentage.
Assay [2] concerns the target Integrin beta-1 (Homo sapiens) + Integrin alpha-4 (Homo sapiens) (UniProt P13612+P05556). In words: alpha4beta1 integrin LIBS antibody binding reduction – U937 cells, HUTS-21 mAb, flow cytometry, validation set, VLA-4 allosteric modulator project, pilot screen (AID 2674;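 active = inhibition above 50%, about 3 SD of the validation set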;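 also: antibody binding induced by the VLA-4 ligand LDV present at three times its Kd; 0% = LDV ligand with antibody and no compound and 100% = antibody without LDV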). The conditions noted are these: HUTS-21 LIBS mAb binding, at 6.7 µM, stronger effect = higher value, binding induced by LDV ligand. For orientation: A flow cytometer gives signals particle by particle.

Assay [3] concerns the target Beta-adrenergic receptor kinase 1 (Homo sapiens) (UniProt P25098). In words: GRK2 binders displacing RNA aptamer, biochemical, validation, human GRK2, bead flow cytometry (AID 488806;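 active = aptamer binding inhibition above 30%, about 3 SD of noise from non-fluorescent compounds; inactive = inhibition at or below 30%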). The conditions noted are these: bead-bound GRK2, FAM-aptamer displacement, at 10 µM, stronger effect = higher value.
In assay [4] the target is Beta-2 adrenergic receptor (Homo sapiens) (UniProt P07550). In words: agonist-induced loss of surface beta2AR – cell-based, FAP fluorogen, flow cytometry, validation set, pilot screen (AID 504459;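 active = percent response above 42, roughly 3 SD of non-fluorescent test compounds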;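 also: agonist-driven loss of surface beta2AR via internalization measured by FAP dye flow cytometry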). The conditions noted are these: Am2.2-beta2AR cells, at 10 µM, stronger effect = higher value.
Sequence of Beta-2 adrenergic receptor (Homo sapiens) (P07550 whole entry, looked up): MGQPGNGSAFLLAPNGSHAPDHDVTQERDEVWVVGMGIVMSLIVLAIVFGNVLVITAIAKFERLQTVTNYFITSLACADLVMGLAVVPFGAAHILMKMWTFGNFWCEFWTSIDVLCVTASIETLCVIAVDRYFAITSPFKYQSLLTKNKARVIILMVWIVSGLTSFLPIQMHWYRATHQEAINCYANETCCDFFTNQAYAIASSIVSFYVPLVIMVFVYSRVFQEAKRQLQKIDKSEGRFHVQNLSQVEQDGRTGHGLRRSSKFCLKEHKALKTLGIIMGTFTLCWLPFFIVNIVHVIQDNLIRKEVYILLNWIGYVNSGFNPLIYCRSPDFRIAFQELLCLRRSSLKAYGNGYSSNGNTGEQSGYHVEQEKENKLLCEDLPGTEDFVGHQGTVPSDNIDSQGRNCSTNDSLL
Assay [5] in a line: cytosolic pH regulators acting via V-ATPase – S. cerevisiae, pHLuorin, HTS validation (AID 504600; in the data active = response above about 15%;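 also: plate controls were DMSO for no effect and reference compound for full effect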). The settings on record: V-ATPase proton transport, at 10 µM, stronger effect = higher value.
Assay [6] deals with anti-desmoglein-3 scFv antibody binding to human DSG3. In words: blockers of pathogenic pemphigus antibody–desmoglein-3 binding – biochemical, validation compound set, bead-based, flow cytometry, pilot screen (AID 588368;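 active = binding below the plate cutoff, the plate median minus 3 SD, with a reading above zero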;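 also: signal is the median channel fluorescence of bead-bound GFP antibody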). The settings on record: Protein G beads, DSG3-Fc, scFv-GFP binding, at 10 µM, stronger effect = lower value.
Assay [7] in a line: Nile Red efflux blockade in pump-expressing yeast – validation compound set, multiplex, phenotypic, pilot screen (AID 588506;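 active = efflux inhibition above 0.42, the validation set average plus 4 SD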;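 also: Nile Red retained in cells so higher fluorescence means more efflux inhibition; 0 = negative control wells and 1 = enniatin B 25 µM full block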). The settings on record: S. cerevisiae pump-expressing triplex, Nile Red efflux flow cytometry; at 10 µM; stronger effect = higher value; the pumps come from Candida albicans.
Assay [8] concerns the target ATP-binding cassette sub-family B member 6 (Homo sapiens) (UniProt Q9NP58). In words: blockers of ABCB6-driven porphyrin uptake – K562-ABCB6 cells, flow cytometry, validation set, pilot screen (AID 588550;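 active = inhibition above the screen-wide mean plus 3 SD, about 51%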;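 also: 0% = DMSO wells and 100% = benzethonium chloride 70 µM positive control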). The conditions noted are these: K562-ABCB6 porphyrin accumulation, 1 h, at 10 µM, stronger effect = higher value.
Assay [9] is described as follows: AML differentiation inducers, ER-HoxA9 marrow cells – cell-based, GFP/MAC1 double positive, flow cytometry, validation set, primary screen (AID 588685;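 active = differentiation response of at least 50%, scaled between solvent and reference control, from cells with both markers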;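 also: compound exposure lasts four days before antibody staining and flow analysis; 0% = DMSO wells and 100% = 5 µM fulvestrant positive control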). The settings on record: stronger effect = higher value, normalized: vehicle 0, fulvestrant 100.
Assay [10] is described as follows: yeast TOR reporter LAP4-GFP level changes – cell-based, second cherry pick, flow cytometry, confirmation (AID 2621;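 active = GFP signal as percent of the solvent control above about 150%, meaning raised reporter expression, limit read from the data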;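 also: ratio of well median GFP fluorescence to plate DMSO mean so 100% = DMSO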). The settings on record: S. cerevisiae LAP4-GFP strain, 3 h, at 10 µM, stronger effect = higher value.
Assay [11] can be described thus: TOR pathway reporter MEP2-GFP, hit retest – S. cerevisiae, flow cytometry GFP, second cherry picks, confirmation (AID 2622;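 active = GFP signal above 150% of the solvent control wells, that is a rise of more than half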;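 also: median channel GFP fluorescence of all gated yeast cells per well; ratio of median GFP to plate DMSO average so 100% = DMSO level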). The settings on record: S. cerevisiae MEP2-GFP strain, 3 h, at 10 µM, stronger effect = higher value.
Assay [12] can be described thus: retest of hits on RPL19A-GFP strain – cell-based, S. cerevisiae, flow cytometry, second cherry pick, confirmation (AID 2623;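 active = under 65% GFP response relative to DMSO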;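 also: median GFP channel fluorescence per well over the all cells gate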). The conditions noted are these: 3 h, at 10 µM, stronger effect = lower value, 100% means same as DMSO wells.
Assay [13] is described as follows: yeast TOR pathway CIT2-GFP reporter modulation – flow cytometry, second cherry pick, single plex, confirmation (AID 2624).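 Also: median green fluorescence per well over all gated yeast cells.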 The settings on record: S. cerevisiae CIT2-GFP strain, 3 h, at 10 µM, stronger effect = higher value, DMSO control wells read 100%.
The nature of assay [14]: yeast AGP1-GFP fluorescence change, single-dose confirmation – cell-based, flow cytometry, S. cerevisiae, cherry pick set 2 (AID 2643;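 active = over 150 percent of DMSO response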;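 also: median GFP channel fluorescence over all cells without mother daughter split; sample median GFP divided by mean DMSO control so 100% equals DMSO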). The settings on record: S. cerevisiae AGP1-GFP strain, 3 h, at 10 µM, stronger effect = higher value.
For assay [15], the target named is AP-2 complex subunit beta (Homo sapiens) (UniProt P63010). In words: beta-arrestin/AP2 interaction blockers – biochemical, validation set, GST-AP2 beads, flow cytometry, pilot screen (AID 504541;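 active = inhibition above 54%, about 3 SD of non-fluorescent compounds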;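 also: AP2 carries R879A mutation and is captured from E. coli lysate; bead-bound FITC arrestin peptide fluorescence measuring arrestin peptide binding to AP2; 0% = DMSO wells and 100% = excess unlabeled arrestin peptide control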). The settings on record: FITC arrestin peptide, at 10 µM, stronger effect = higher value, AP2 beta2 appendage fragment, R879A mutant.
Sequence of AP-2 complex subunit beta (Homo sapiens) (P63010 whole entry, looked up, the tested form may be a part, one chain of several): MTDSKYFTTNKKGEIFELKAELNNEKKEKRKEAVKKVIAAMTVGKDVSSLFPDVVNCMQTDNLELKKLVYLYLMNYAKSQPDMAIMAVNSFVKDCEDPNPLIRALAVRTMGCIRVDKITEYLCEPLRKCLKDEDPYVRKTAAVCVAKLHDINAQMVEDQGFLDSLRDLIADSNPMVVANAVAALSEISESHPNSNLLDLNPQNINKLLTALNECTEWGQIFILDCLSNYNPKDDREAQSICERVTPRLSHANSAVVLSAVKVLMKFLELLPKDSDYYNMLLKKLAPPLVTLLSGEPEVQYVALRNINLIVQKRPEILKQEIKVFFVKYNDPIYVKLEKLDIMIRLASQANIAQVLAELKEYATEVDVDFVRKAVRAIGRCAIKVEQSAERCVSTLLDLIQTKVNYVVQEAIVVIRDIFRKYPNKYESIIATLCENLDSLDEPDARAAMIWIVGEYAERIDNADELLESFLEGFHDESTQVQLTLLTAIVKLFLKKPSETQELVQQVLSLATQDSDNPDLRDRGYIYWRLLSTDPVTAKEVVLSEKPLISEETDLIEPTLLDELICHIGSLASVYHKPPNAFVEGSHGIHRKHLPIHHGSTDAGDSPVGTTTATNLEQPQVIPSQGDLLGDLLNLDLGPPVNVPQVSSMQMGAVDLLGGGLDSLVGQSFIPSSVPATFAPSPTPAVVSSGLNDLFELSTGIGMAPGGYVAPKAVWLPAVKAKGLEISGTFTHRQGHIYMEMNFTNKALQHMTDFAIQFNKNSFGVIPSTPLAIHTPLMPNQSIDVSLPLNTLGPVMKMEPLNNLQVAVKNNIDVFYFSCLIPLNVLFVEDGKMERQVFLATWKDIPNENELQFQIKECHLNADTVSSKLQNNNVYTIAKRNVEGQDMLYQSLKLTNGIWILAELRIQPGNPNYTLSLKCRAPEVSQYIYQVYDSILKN
The nature of assay [16]: green-channel fluorescence artefact in S. cerevisiae – s288c strain, artefact control for yeast TOR pathway GFP screen, dose response (AID 2757;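 active = fluorescence span over the dose series, or activity score, above about 33, limit read from the data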;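 also: thousands of bead-calibrated equivalent soluble fluorophore molecules from median cell fluorescence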). The settings on record: 520 nm autofluorescence, flow cytometry, 3 h, at 33 µM, stronger effect = higher value, zero means same as solvent-only cells.

Sequence of Integrin beta-1 (Homo sapiens) + Integrin alpha-4 (Homo sapiens) (P05556 whole entry, looked up): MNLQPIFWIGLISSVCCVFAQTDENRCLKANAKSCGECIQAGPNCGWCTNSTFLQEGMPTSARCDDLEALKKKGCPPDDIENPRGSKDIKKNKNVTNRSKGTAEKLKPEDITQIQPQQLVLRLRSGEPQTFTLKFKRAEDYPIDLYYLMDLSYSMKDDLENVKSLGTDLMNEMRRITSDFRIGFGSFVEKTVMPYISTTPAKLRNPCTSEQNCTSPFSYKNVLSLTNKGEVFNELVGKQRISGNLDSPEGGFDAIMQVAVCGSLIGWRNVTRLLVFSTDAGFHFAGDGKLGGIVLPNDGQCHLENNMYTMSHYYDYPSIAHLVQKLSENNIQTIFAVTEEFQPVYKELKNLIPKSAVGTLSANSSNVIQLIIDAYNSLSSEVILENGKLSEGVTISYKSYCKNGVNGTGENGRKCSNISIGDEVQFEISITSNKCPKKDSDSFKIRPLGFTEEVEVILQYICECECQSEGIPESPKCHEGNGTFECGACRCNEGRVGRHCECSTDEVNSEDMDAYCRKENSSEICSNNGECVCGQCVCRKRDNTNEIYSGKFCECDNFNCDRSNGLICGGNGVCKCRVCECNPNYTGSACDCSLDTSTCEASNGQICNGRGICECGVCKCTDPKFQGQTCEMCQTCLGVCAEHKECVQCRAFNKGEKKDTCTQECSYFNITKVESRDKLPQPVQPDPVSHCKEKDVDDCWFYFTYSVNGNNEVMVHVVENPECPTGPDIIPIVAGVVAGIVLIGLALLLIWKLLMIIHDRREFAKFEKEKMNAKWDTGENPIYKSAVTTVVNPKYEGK
Sequence of Integrin beta-1 (Homo sapiens) + Integrin alpha-4 (Homo sapiens) (P13612 whole entry, looked up): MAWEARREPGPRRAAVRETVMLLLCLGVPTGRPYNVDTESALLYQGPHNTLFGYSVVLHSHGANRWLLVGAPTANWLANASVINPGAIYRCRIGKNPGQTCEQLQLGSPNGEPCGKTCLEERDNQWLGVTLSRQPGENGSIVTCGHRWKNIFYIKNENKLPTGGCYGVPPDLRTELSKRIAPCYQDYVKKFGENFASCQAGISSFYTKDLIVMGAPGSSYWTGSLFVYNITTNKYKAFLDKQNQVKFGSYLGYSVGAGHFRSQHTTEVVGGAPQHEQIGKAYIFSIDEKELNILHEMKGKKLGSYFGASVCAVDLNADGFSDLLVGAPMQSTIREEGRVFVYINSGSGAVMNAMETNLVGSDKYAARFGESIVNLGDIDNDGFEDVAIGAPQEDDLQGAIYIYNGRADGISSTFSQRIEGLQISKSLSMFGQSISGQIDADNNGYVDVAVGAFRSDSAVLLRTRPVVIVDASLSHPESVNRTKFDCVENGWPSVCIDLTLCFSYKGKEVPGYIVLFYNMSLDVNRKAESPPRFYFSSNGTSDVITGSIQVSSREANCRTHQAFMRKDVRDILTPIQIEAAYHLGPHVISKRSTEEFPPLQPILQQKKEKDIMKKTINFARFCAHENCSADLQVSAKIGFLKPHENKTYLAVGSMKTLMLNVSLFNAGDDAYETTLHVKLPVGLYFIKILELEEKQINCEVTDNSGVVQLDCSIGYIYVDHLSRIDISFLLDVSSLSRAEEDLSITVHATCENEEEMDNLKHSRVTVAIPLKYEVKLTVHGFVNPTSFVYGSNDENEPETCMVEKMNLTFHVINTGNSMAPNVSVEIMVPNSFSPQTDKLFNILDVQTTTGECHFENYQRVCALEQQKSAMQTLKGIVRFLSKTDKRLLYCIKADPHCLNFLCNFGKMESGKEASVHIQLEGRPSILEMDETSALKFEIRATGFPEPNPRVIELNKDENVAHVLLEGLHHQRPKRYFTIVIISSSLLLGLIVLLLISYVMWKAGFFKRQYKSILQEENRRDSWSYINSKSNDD
Sequence of ATP-binding cassette sub-family B member 6 (Homo sapiens) (Q9NP58 whole entry, looked up): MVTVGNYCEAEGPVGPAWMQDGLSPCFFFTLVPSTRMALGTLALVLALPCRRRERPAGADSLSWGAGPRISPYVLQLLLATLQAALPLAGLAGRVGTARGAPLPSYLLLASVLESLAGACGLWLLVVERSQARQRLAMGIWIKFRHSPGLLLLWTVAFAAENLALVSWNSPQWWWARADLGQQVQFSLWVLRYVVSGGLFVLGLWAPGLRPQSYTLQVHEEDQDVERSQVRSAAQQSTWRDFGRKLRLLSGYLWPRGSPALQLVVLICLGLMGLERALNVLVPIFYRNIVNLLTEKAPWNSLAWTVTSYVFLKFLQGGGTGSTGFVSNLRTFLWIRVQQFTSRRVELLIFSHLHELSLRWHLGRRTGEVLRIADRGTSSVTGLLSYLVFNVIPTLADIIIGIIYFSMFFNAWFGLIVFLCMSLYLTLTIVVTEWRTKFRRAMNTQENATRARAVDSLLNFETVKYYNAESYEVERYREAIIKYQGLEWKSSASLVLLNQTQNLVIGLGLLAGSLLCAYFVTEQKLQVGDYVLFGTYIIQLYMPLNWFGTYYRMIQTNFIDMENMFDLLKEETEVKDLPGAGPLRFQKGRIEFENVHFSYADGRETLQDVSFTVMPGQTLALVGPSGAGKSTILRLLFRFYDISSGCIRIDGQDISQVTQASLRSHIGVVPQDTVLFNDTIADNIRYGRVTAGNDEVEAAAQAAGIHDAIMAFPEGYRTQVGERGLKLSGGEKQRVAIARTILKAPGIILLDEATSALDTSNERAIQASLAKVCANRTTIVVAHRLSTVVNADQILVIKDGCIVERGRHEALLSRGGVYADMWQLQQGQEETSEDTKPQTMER
Sequence of Beta-adrenergic receptor kinase 1 (Homo sapiens) (P25098 whole entry, looked up): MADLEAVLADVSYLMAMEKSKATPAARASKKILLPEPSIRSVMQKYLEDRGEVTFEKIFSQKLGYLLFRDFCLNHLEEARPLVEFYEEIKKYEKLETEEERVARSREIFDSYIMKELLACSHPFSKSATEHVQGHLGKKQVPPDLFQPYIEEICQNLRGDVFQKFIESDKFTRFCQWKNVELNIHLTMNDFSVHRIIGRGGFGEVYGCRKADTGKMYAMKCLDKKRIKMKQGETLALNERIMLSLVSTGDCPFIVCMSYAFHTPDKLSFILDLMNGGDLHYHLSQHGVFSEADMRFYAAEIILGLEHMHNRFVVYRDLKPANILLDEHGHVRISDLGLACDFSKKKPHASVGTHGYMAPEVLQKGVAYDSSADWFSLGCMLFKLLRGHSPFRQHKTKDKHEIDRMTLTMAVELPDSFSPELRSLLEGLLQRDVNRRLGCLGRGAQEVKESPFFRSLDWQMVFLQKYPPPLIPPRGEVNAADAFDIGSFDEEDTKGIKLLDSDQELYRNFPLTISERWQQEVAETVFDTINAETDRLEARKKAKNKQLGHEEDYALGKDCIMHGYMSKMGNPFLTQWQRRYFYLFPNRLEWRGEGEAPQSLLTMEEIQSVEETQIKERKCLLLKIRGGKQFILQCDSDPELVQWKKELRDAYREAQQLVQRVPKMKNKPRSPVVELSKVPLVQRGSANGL

A word on the inhibition: it is the drop in the measured response relative to a control, in per cent. In assay [1], `COc1ccc2cc(-c3nc4ccccc4n3C)c(=O)oc2c1` registered a double positive events of 65.4%. Also, the vesicle binding response in assay [1] was 147% (inactive). Also, the inhibition in assay [2] was -9.79% (inactive); in assay [8], 7% (inactive). For the same compound, the aptamer binding inhibition in assay [3] was 1% (inactive). Moreover, the values for the response in assay [4] and in assay [5] were -16.5% (inactive) and -29.1% (inactive), respectively. The binding (% of control) in assay [6] was 95.5% (inactive). In addition, the efflux inhibition (fraction of control) in assay [7] is -0.2 (inactive). In addition, the differentiation response in assay [9] is 17.8% (inactive).

For `O=C(COc1cccnc1[N+](=O)[O-])Nc1ccc(Cl)cc1F`, the GFP response vs DMSO in assay [10] is 99.2% (inactive); in assay [11] it was 101% (inactive); in assay [12], 99.5% (inactive); in assay [13], 103% (inactive). Also, the percent response vs DMSO in assay [14] was 97.4% (inactive).

In the case of `CCOc1ccccc1C(=O)NCCC(=O)O`, the double positive events in assay [1] worked out at 60.3%. The vesicle binding response in assay [1] is 64.9% (inactive). Further, the inhibition in [2] was -17.1% (inactive); in assay [15] it was 19.4% (inactive); in assay [8], 13% (inactive). Besides, in assay [3], the aptamer binding inhibition was 1% (inactive). Also, the values for the response in assay [4] and in assay [5] were 12.6% (inactive) and 1.48% (inactive), respectively. Moreover, the binding (% of control) in assay [6] was 105% (inactive). In addition, in [7], the efflux inhibition (fraction of control) is 0.92 (active). The differentiation response in assay [9] is 16.9% (inactive).

As for `COc1ccc(-c2nc(CS(=O)(=O)CC(=O)NCc3cccc(Br)c3)c(C)o2)cc1`, the GFP response vs DMSO in assay [10] is 109% (inactive); in assay [11] it was 119% (inactive); in assay [12], 101% (inactive); in [13] it was 113% (inactive). Besides, the percent response vs DMSO in [14] was 99.3% (inactive).

On to `CC1=C/C(=N\OS(=O)(=O)c2ccccc2)C=CC1=O`, for which the GFP response vs DMSO is 126% (inactive) in assay [10], 145% (inactive) in [11], 103% (inactive) in [12] and 109% (inactive) in [13]. In assay [14], the percent response vs DMSO is 101% (inactive).

Consider `CCOC(=O)c1cnc(SCC(=O)NCc2ccco2)nc1N`, for which the GFP response vs DMSO in assay [10] was 99.2% (inactive); in assay [11], 97.8% (inactive); in [12] it was 96.8% (inactive); in assay [13], 111% (inactive). The percent response vs DMSO in [14] was 95.9% (inactive).

Regarding `CCN1/C(=C/c2ccc3ccc(C)cc3[n+]2CC)Sc2ccccc21`, the GFP response vs DMSO is 392% (active) in [10], 1240% (active) in assay [11], 136% (inactive) in assay [12] and 1630% (active) in assay [13]. The percent response vs DMSO in assay [14] was 203% (active).

`CS(=O)(=O)Oc1ccc2c(c1)O/C(=C\C=C\c1ccccc1)C2=O` yielded a double positive events in [1] of 64.8%. In addition, in [1], the vesicle binding response is 247% (inactive). The inhibition is -40.9% (inactive) in assay [2], 27.4% (inactive) in assay [15] and -22% (inactive) in assay [8]. Besides, the aptamer binding inhibition in [3] is 4% (inactive). In addition, the response was 26.6% (inactive) in assay [4] and -12.2% (inactive) in assay [5]. For the same compound, in assay [6], the binding (% of control) was 88.2% (inactive). In addition, in assay [7], the efflux inhibition (fraction of control) is -0.14 (inactive). Also, the differentiation response in assay [9] is 30.5% (inactive).

Regarding `C#CCOCCOCCOCCNc1nc(N2CCN(C(=O)CCCCCCCCCCNC(=O)[C@H](CCCCN)n3cc(C)nn3)CC2)nc(N2CCN(C(=O)CCCCCCCCCCNC(=O)[C@H](CO)n3cc(CCCSC)nn3)CC2)n1`, the GFP response vs DMSO in assay [10] was 109% (inactive); in [11], 119% (inactive); in [12], 97.6% (inactive); in assay [13] it was 110% (inactive). Besides, in assay [14], the percent response vs DMSO is 104% (inactive).

For the compound `CCc1nnc(SCc2cccc(F)c2)nc1CC`, the GFP response vs DMSO in [10] is 104% (inactive); in assay [11] it was 96.1% (inactive); in assay [12], 95.5% (inactive); in [13], 89% (inactive). Also, the percent response vs DMSO in assay [14] was 97.8% (inactive).

The compound `COC(=O)c1cc(-c2ccc(OC)c(OC)c2)on1` gave a double positive events in assay [1] of 64.8%. Moreover, the vesicle binding response in [1] was 155% (inactive). Further, the inhibition in assay [2] is -0.45% (inactive); in [15] it was 35.3% (inactive); in assay [8] it was 0% (inactive). The aptamer binding inhibition in [3] was -1% (inactive). Moreover, the values for the response in assay [4] and in assay [5] were 17.4% (inactive) and -27.6% (inactive), respectively. Besides, the binding (% of control) in assay [6] was 107% (inactive). Further, the efflux inhibition (fraction of control) in assay [7] was 0.61 (active). The differentiation response in assay [9] was 31.5% (inactive).

For the compound `Clc1cccc(CN2COc3c(cc(Cl)c4cccnc34)C2)c1`, the GFP response vs DMSO was 127% (inactive) in [10], 130% (inactive) in assay [11], 101% (inactive) in [12] and 95% (inactive) in assay [13]. Besides, the percent response vs DMSO in assay [14] is 95.3% (inactive). Further, the fluorescence change (kMESF span) in assay [16] was 1.92 (inactive).

`Cc1[nH]c2ccccc2c1C(=O)CN1CCCC1` yielded a double positive events in assay [1] of 61.6%. In assay [1], the vesicle binding response was 26% (inactive). Moreover, the inhibition in [2] is -4.6% (inactive); in assay [15], 4.83% (inactive); in [8] it was 48% (inactive). For the same compound, in [3], the aptamer binding inhibition is -4% (inactive). In addition, the response in assay [4] is 7.28% (inactive); in assay [5] it was -0.48% (inactive). Also, the binding (% of control) in assay [6] was 110% (inactive). In addition, the efflux inhibition (fraction of control) in [7] is 0.24 (inactive). Further, in assay [9], the differentiation response is 28.6% (inactive).
